Reference: PubChem BioAssay AID1159580 (chemical genetic matrix, 2015)
The whole screen tested about 5,500 compounds, of which about 2,000 (36%) were called active. Roughly 18% stayed inconclusive and do not appear here. Cut-off read from the data, not from the text of the source: active = normalized growth mostly below about 0.91 (no sharp cut-off); inconclusive = no clear call, values can overlap the other calls; inactive = mostly above about 0.92. The list shows a part of the results.

Assay: chemical genetic growth profiling, strain panel (AID 1159580);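 note: tested at 20 µM; growth read once vehicle control cultures reached saturation at 30 °C; 1 = growth at the plate median or of vehicle wells; lower values mean less growth of the strain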
Conditions: growth OD

Measured: normalized growth

N#CC(O[C@@H]1O[C@H](CO[C@@H]2O[C@H](CO)[C@@H](O)[C@H](O)[C@H]2O)[C@@H](O)[C@H](O)[C@H]1O)c1ccccc1 (some centres not stated)
inactive: S. cerevisiae deletion strains, locus YJR043C, strain POL32, stronger effect = lower value 1.01 | S. cerevisiae deletion strains, locus YJR066W, strain TOR1, stronger effect = lower value 0.921 | S. cerevisiae deletion strains, locus YJR075W, strain HOC1, stronger effect = lower value 0.999 | S. cerevisiae deletion strains, locus YKL009W, strain mrt4, stronger effect = lower value 0.99 | S. cerevisiae deletion strains, locus YKL068W, stronger effect = lower value 0.991 | S. cerevisiae deletion strains, locus YKL085W, strain MDH1 (second series), stronger effect = lower value 0.987 | S. cerevisiae deletion strains, locus YKL085W, strain MDH1, stronger effect = lower value 0.987 | S. cerevisiae deletion strains, locus YKL160W, strain elf1, stronger effect = lower value 0.983 | S. cerevisiae deletion strains, locus YKR001C, strain vps1, stronger effect = lower value 0.988 | S. cerevisiae deletion strains, locus YKR026C, strain gcn3, stronger effect = lower value 0.977 | S. cerevisiae deletion strains, locus YKR091W, strain srl3, stronger effect = lower value 0.979 | S. cerevisiae deletion strains, locus YLL001W, strain dnm1, stronger effect = lower value 0.984 | S. cerevisiae deletion strains, locus YLL026W, stronger effect = lower value 0.981 | S. cerevisiae deletion strains, locus YLL041C, strain sdh2, stronger effect = lower value 0.991 | S. cerevisiae deletion strains, locus YLR027C, strain aat2, stronger effect = lower value 0.987 | S. cerevisiae deletion strains, locus YLR039C, strain RIC1, stronger effect = lower value 1.01 | S. cerevisiae deletion strains, locus YLR058C, strain SHM2, stronger effect = lower value 1.01 | S. cerevisiae deletion strains, locus YLR102C, strain apc9, stronger effect = lower value 0.983 | S. cerevisiae deletion strains, locus YLR113W, strain HOG1, stronger effect = lower value 1.03 | S. cerevisiae deletion strains, locus YLR221C, strain rsa3, stronger effect = lower value 0.976 | S. cerevisiae deletion strains, locus YLR258W, strain gsy2, stronger effect = lower value 0.982 | S. cerevisiae deletion strains, locus YLR262C, strain YPT6 (second series), stronger effect = lower value 0.991 | S. cerevisiae deletion strains, locus YLR262C, strain YPT6, stronger effect = lower value 1.04 | S. cerevisiae deletion strains, locus YLR268W, strain sec22, stronger effect = lower value 0.972 | S. cerevisiae deletion strains, locus YLR320W, strain mms22, stronger effect = lower value 0.968 | S. cerevisiae deletion strains, locus YLR330W, strain CHS5, stronger effect = lower value 1.01 | S. cerevisiae deletion strains, locus YLR342W, strain FKS1 (second series), stronger effect = lower value 1.03 | S. cerevisiae deletion strains, locus YLR342W, strain FKS1, stronger effect = lower value 0.967 | S. cerevisiae deletion strains, locus YLR357W, strain rsc2, stronger effect = lower value 0.948 | S. cerevisiae deletion strains, locus YLR370C, strain arc18, stronger effect = lower value 0.991 | S. cerevisiae deletion strains, locus YLR371W, strain rom2, stronger effect = lower value 1.01 | S. cerevisiae deletion strains, locus YLR384C, strain iki3, stronger effect = lower value 0.96 | S. cerevisiae deletion strains, locus YLR418C, strain cdc73, stronger effect = lower value 1.02 | S. cerevisiae deletion strains, locus YML016C, strain PPZ1, stronger effect = lower value 0.986 | S. cerevisiae deletion strains, locus YML032C, strain rad52, stronger effect = lower value 1.01 | S. cerevisiae deletion strains, locus YML120C, strain ndi1, stronger effect = lower value 0.991 | S. cerevisiae deletion strains, locus YML124C, strain tub3, stronger effect = lower value 0.999 | S. cerevisiae deletion strains, locus YMR058W, strain fet3, stronger effect = lower value 0.989 | S. cerevisiae deletion strains, locus YMR078C, strain ctf18, stronger effect = lower value 1 | S. cerevisiae deletion strains, locus YMR125W, strain sto1, stronger effect = lower value 0.965 | S. cerevisiae deletion strains, locus YMR129W, stronger effect = lower value 0.985 | S. cerevisiae deletion strains, locus YMR205C, strain PFK2, stronger effect = lower value 0.985 | S. cerevisiae deletion strains, locus YMR223W, strain ubp8, stronger effect = lower value 1.01 | S. cerevisiae deletion strains, locus YMR231W, strain pep5, stronger effect = lower value 0.964 | S. cerevisiae deletion strains, locus YMR307W, strain GAS1, stronger effect = lower value 1.01 | S. cerevisiae deletion strains, locus YNL067W, strain RPL9B, stronger effect = lower value 1.03 | S. cerevisiae deletion strains, locus YNL071W, strain lat1, stronger effect = lower value 0.98 | S. cerevisiae deletion strains, locus YNL183C, strain NPR1, stronger effect = lower value 0.976 | S. cerevisiae deletion strains, locus YNL209W, strain ssb2, stronger effect = lower value 0.984 | S. cerevisiae deletion strains, locus YNL233W, strain BNI4, stronger effect = lower value 1.04 | S. cerevisiae deletion strains, locus YNL248C, strain rpa49, stronger effect = lower value 0.983 | S. cerevisiae deletion strains, locus YNL250W, strain rad50, stronger effect = lower value 0.969 | S. cerevisiae deletion strains, locus YNL271C, strain bni1, stronger effect = lower value 0.986 | S. cerevisiae deletion strains, locus YNL298W, strain CLA4, stronger effect = lower value 0.996 | S. cerevisiae deletion strains, locus YNL307C, strain MCK1, stronger effect = lower value 0.991 | S. cerevisiae deletion strains, locus YNL322C, strain KRE1 (second series), stronger effect = lower value 0.977 | S. cerevisiae deletion strains, locus YNR049C, strain mso1, stronger effect = lower value 0.984 | S. cerevisiae deletion strains, locus YNR052C, strain pop2, stronger effect = lower value 0.989 | S. cerevisiae deletion strains, locus YOL006C, strain TOP1, stronger effect = lower value 1.05 | S. cerevisiae deletion strains, locus YOL012C, strain htz1 1.19 | S. cerevisiae deletion strains, locus YOL147C, strain pex11, stronger effect = lower value 0.989 | S. cerevisiae deletion strains, locus YOR001W, strain rrp6, stronger effect = lower value 0.946 | S. cerevisiae deletion strains, locus YOR061W, strain CKA2, stronger effect = lower value 0.993 | S. cerevisiae deletion strains, locus YOR069W, strain VPS5, stronger effect = lower value 0.993 | S. cerevisiae deletion strains, locus YOR070C, strain gyp1, stronger effect = lower value 0.967 | S. cerevisiae deletion strains, locus YOR080W, strain dia2, stronger effect = lower value 0.966 | S. cerevisiae deletion strains, locus YOR083W, strain WHI5, stronger effect = lower value 0.976 | S. cerevisiae deletion strains, locus YOR106W, strain vam3, stronger effect = lower value 0.989 | S. cerevisiae deletion strains, locus YOR136W, strain idh2, stronger effect = lower value 0.994 | S. cerevisiae deletion strains, locus YOR144C, strain elg1, stronger effect = lower value 0.99 | S. cerevisiae deletion strains, locus YOR184W, strain ser1, stronger effect = lower value 1.04 | S. cerevisiae deletion strains, locus YOR231W, strain MKK1, stronger effect = lower value 0.974 | S. cerevisiae deletion strains, locus YOR265W, strain rbl2, stronger effect = lower value 0.981 | S. cerevisiae deletion strains, locus YOR270C, strain vph1, stronger effect = lower value 0.98 | S. cerevisiae deletion strains, locus YOR290C, strain snf2, stronger effect = lower value 0.988 | S. cerevisiae deletion strains, locus YOR316C, strain cot1, stronger effect = lower value 0.985 | S. cerevisiae deletion strains, locus YPL051W, strain arl3, stronger effect = lower value 0.98 | S. cerevisiae deletion strains, locus YPL078C, strain atp4, stronger effect = lower value 0.984 | S. cerevisiae deletion strains, locus YPL106C, strain sse1, stronger effect = lower value 0.972 | S. cerevisiae deletion strains, locus YPL240C, strain hsp82, stronger effect = lower value 0.985 | S. cerevisiae deletion strains, locus YPL256C, strain CLN2, stronger effect = lower value 0.969 | S. cerevisiae deletion strains, locus YPR119W, strain clb2, stronger effect = lower value 1.01 | S. cerevisiae deletion strains, locus YPR141C, strain kar3, stronger effect = lower value 0.981 | S. cerevisiae deletion strains, locus YPR163C, strain tif3, stronger effect = lower value 0.992 | S. cerevisiae deletion strains, locus YPR167C, strain met16, stronger effect = lower value 0.973 | S. cerevisiae deletion strains, strain wtn01, stronger effect = lower value 0.984 | S. cerevisiae strains, strain wild type, stronger effect = lower value 1.02
